In PubChem BioAssay (Tox21):
Results filed as inconclusive are left out. Calls of active or inactive are those of the source. Calls follow the shape of the full dose curve.

How the values were obtained:
[1] = biological target: Acetylcholinesterase (Homo sapiens) (UniProt P22303); assay: Acetylcholinesterase (AChE) small molecule antagonists: colormetric cell-based qHTS assay (AID 1347395); also: nearly all actives have a fitted effect of over 30% in size
Procedure, shortened: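 SH-SY5Y cells, plated overnight at 37 C, were exposed to compounds for 30 min at 37 C and 5% CO2. Acetylthiocholine plus DTNB was then added, and thiocholine from endogenous AChE was quantified colorimetrically after 90 min at 37 C.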

[2] = biological target: Acetylcholinesterase (Homo sapiens) (UniProt P22303); assay: Acetylcholinesterase (AChE) small molecule antagonists: enzyme-based qHTS assay (AID 1347397); details: Potency: AChE enzyme activity inhibition; outcome: AChE enzyme activity inhibition; also: nearly all actives have a fitted effect of over 55% in size
Procedure, shortened: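 Absorbance-based detection of thiocholine with DTNB served as the read-out. Recombinant human AChE was exposed to compound for 30 min at RT before a 10 min RT incubation with acetylthiocholine.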

[3] = biological target: Acetylcholinesterase (Homo sapiens) (UniProt P22303); assay: Acetylcholinesterase (AChE) small molecule antagonists: fluorescence cell-based qHTS assay (AID 1347398); details: Potency: AChE activity; outcome: AChE activity; also: nearly all actives have a fitted effect of over 50% in size
Procedure, shortened: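 Fluorimetric cell-based assay: intact SH-SY5Y cells, 30 min compound preincubation at 37 C, acetylthiocholine substrate with thiol probe Thiolite Green, 40 min RT development, fluorescence 490/520 nm.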

[4] = biological target: Acetylcholinesterase (Homo sapiens) (UniProt P22303); assay: Acetylcholinesterase (AChE) small molecule antagonists: enzyme-based qHTS assay with human liver microsomes (AID 1347399); details: Potency: qHTS inhibition; outcome: qHTS inhibition; also: nearly all actives have a fitted effect of over 60% in size
Procedure, shortened: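 Recombinant human AChE (50 mU/mL in the enzyme mix) and human liver microsomes (0.25 mg/mL final) were preincubated with compound and NADPH (0.25 mg/mL final) for 30 min at 37 C. Acetylthiocholine/DTNB was then added; thiocholine was read colorimetrically after 10 min at room temperature.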

Measured: Potency

Acetylcholinesterase (Homo sapiens), sequence (P22303 whole entry, looked up): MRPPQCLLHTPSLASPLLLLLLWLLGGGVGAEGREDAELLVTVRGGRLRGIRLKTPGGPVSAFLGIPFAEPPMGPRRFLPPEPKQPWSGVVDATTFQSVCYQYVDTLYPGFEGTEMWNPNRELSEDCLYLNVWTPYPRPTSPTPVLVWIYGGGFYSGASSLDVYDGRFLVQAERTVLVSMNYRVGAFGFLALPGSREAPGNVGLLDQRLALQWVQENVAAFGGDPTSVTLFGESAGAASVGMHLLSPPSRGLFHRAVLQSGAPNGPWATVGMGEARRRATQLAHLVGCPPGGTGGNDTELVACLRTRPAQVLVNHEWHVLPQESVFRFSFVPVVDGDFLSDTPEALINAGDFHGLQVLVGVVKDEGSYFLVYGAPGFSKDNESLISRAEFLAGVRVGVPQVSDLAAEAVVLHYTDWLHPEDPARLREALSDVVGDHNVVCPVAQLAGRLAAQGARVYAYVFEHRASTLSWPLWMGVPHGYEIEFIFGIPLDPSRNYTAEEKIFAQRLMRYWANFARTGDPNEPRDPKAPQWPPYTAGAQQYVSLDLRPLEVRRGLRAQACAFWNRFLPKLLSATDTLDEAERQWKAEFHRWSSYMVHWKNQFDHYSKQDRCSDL

CCOCCC(=O)OCC
inactive: all assays above

O=S(=O)(O)c1cccc2ccccc12
inactive: all assays above

CCCCC(CC)COC(=O)c1ccccc1 (stereo not given)
inactive: all assays above

CCn1cc(C(=O)O)c(=O)c2cnc(N3CCNCC3)nc21
inactive: all assays above

C=C(C)C(=O)OC(C)C
inactive: all assays above

CC1=NN(c2cc(S(=O)(=O)O)ccc2Cl)C(=O)C1N=Nc1ccccc1 (stereo not given)
inactive: all assays above

Cc1cc(C)c(/C=C2\C(=O)Nc3ccccc32)[nH]1
inactive: all assays above

Cc1cc(NC(=O)C(=O)O)cc(C)c1Oc1ccc(O)c2c1CCC2
inactive: all assays above

CC1=CC(C)C(C=O)C(C)C1 (stereo not given)
inactive: all assays above

CCCCCCCC(=O)OCCCCCC
inactive: all assays above

NC(=O)CC[C@@H]1NC(=O)[C@H](Cc2ccccc2)NC(=O)[C@H](Cc2ccc(O)cc2)NC(=O)CCSSC[C@@H](C(=O)N2CCC[C@H]2C(=O)N[C@@H](CCCN=C(N)N)C(=O)NCC(N)=O)NC(=O)[C@H](CC(N)=O)NC1=O
inactive: all assays above

COC(c1ccccc1)(c1ccccc1)[C@H](Oc1nc(C)cc(C)n1)C(=O)O
inactive: all assays above

CNC(=O)Nc1ccc(Cl)c(Cl)c1
inactive: all assays above

O=C(c1ccccc1)c1cc(Cl)ccc1O
inactive: all assays above

C=CC(=O)CC
inactive: all assays above

CN1CCN(C)CC1
inactive: all assays above

CC(=O)c1cc2ccccc2s1
inactive: all assays above

CC1(C)C2=CCCC(C)(C)[C@]23CC[C@H]1C3
inactive: all assays above

CO[C@@H]1[C@@H](OC)[C@H](C)[C@@](O)(CC(=O)O)O[C@H]1[C@H](C)[C@H]1O[C@@]2(CC[C@@](C)([C@H]3CC[C@@](C)([C@@H]4O[C@@H]([C@H]5O[C@](C)(O)[C@H](C)C[C@@H]5C)C[C@@H]4OC4C[C@H](OC)[C@@H](OC)[C@H](C)O4)O3)O2)C[C@H](O)[C@H]1C (stereo not given in full)
inactive: all assays above

CCCCN(CCCC)CCCCCCN(CCCC)CCCC
inactive: all assays above

CCCCCCCCCCC(CO)CCCCCCCC (stereo not given)
inactive: all assays above

Oc1cc(O)c2c(c1)O[C@H](c1ccc(O)c(O)c1)[C@H](O)C2
inactive: all assays above

O=C(O)c1cc(Br)c(O)c(Br)c1
inactive: all assays above

CCC(CO)(CO)CO
inactive: all assays above

Nc1ccc(N=Nc2ccccc2)c(N)n1
inactive: all assays above

Nc1cc([N+](=O)[O-])ccc1Cl
inactive: all assays above

CCCCOC(=O)C(C)OC(=O)CCC (stereo not given)
inactive: all assays above

CC(C)(C)N
inactive: all assays above

CCCCC/C=C\C/C=C\CCCCCCCC(=O)O
inactive: all assays above

Nc1cc([N+](=O)[O-])cc(Cl)c1O
inactive: all assays above
